The list is not random: actives were taken first. Their share in the collection is about 21%.
Shiga toxin inh: Shiga toxin inhibition | Vero cells, Shiga toxin protein synthesis inhibition reporter | inhibition, % at 38.7 µM | hit rate 9.2% among 290,000; in the data active = inhibition mostly above about 28%, no sharp cut-off; inactive = mostly below about 43%; also: 0% is about no effect
Pf growth 96h: inhibits malaria parasite growth, 96 h; Potency, µM (top dose mostly 28.7 µM), for inactives: at the highest dose activity change, negative = inhibition, hits mostly inhibitors; AID 504834; P. falciparum luciferase reporter growth, 96 h; hit rate 6.9% among 320,000; also: potency is read from the fitted curve at half-maximal effect; % is scaled to controls: 0 for no effect and ±100 for the full control effect
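Luminescence readout: decreased luciferase signal marks inhibited growth of reporter-expressing P. falciparum in infected red cells (2% hematocrit, 0.05% parasitemia final), exposed to compound two generations (96 h, 37 C, 5% CO2).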
CHX counter: counter-screen for Shiga toxin inhibitors: cycloheximide protein synthesis inhibition; cell reporter, cycloheximide protein synthesis inhibition counterscreen; max response, %; hit rate 12% among 300,000; AID 2314; in the data active = max response mostly above about 13%, no sharp cut-off; inactive = mostly below about 14%; also: read at 38.3 µM for the half of the compounds with a filed dose; 0% is about no effect
Pf growth 48h: inhibits P. falciparum growth in the first generation, 48 h. hit rate 5.9% among 310,000. P. falciparum luciferase growth in erythrocytes, 48 h. Potency, µM (highest dose often 28.7 µM), for inactives: at the top dose activity change, negative = inhibition, most hits filed as inhibitors. AID 504832; also: potency is read from the fitted curve at half-maximal effect; % is scaled to controls: 0 for no effect and ±100 for the full control effect
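Luminescence readout; reporter = integrated firefly luciferase in P. falciparum. RBC culture at 2% hematocrit, 0.1% parasitemia final, 37 C/5% CO2; decreased signal taken as growth inhibition.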
The depositor's hits bear a star; ? = inconclusive; · = not tested or not shown; ! = repeats disagree. Unless noted, calls follow the shape of the dose curve; as a rule, active = well fitted inhibition curve with a large enough effect; inconclusive = small, poorly fitted or top-dose-only effect, or another doubt; inactive = no such curve, though single readings can be large or run the other way.

SMILES | Shiga toxin inh | Pf growth 96h | CHX counter | Pf growth 48h
COc1ccc(C(C(=O)NCC2CCCO2)N(C(=O)c2snc(C(N)=O)c2N)c2ccc(C)cc2)cc1OC (configuration not stated) | -4 | 13µM* | -8 | 10µM*
CCc1ccc(OCC(=O)N2CCc3ccccc32)cc1 | 96* | 41% | 35* | 37%
COc1ccc(NC(=O)CN2C(=O)NC(C)(c3ccccc3)C2=O)cc1Cl (configuration not stated) | -6 | -14% | 2 | 21%
Cc1cc(NC(=O)c2cccc(S(=O)(=O)N(C)C)c2)n(-c2ccccn2)n1 | -8 | 4.7µM* | -5 | ·
COc1ccc(C(=O)/C=C/c2ccccc2C(F)(F)F)cc1 | 29 | ? | 26* | ?
CCOC(=O)Cc1csc(NC(=O)COc2ccc(C)cc2)n1 | 11 | 97% | 10 | ?
OC(Cn1ccnc1)c1ccc(Cl)cc1Cl (configuration not stated) | -10 | 9.3µM* | -2 | 10µM*
Cc1ccc(S(=O)(=O)Oc2ccc3ccc(O)cc3c2)cc1 | · | -2% | 29* | 18%
COc1cccc2c(Cl)c(CC=C(Cl)Cl)c(C)nc12 | 2 | -6% | 0 | ?
Cc1cc(OC(=O)c2cccc(F)c2)c([N+](=O)[O-])c(=O)[nH]1 | 2 | -3% | 1 | 2%
O=C(CCN1CCc2ccccc21)c1ccc2c(c1)OCCO2 | 34 | 2.1µM* | 26* | 5.2µM*
O=C(COc1ccc(C(=O)NCCN2CCOCC2)cc1)Nc1cccc(C(F)(F)F)c1 | · | ? | · | -19%
O=C(O)c1cc(Cl)c(Cl)cc1C(=O)Nc1cccnc1 | -13 | 0% | 4 | 20%
O=C(NCCCN1CCCC1=O)c1cccc(S(=O)(=O)Nc2ccccc2Cl)c1 | · | ? | · | 2%
Cc1ccc(Nc2nc(CSc3nnc(-c4cccnc4)n3-c3ccccc3C)cs2)cc1 | 41 | ? | 24* | -21%
CN(C)[C@H]1C(=O)C(C(N)=O)=C(O)[C@]2(O)C(=O)C3=C(O)c4c(O)cccc4[C@@](C)(O)[C@H]3C[C@@H]12 | · | 0.72µM* | · | 5.7µM*
CCOC(=O)c1ccc(CNC(=O)c2cc(COc3ccccc3SC)on2)o1 | 74* | 29% | 34* | 14%
CS/C(N)=N/N=C/c1c(O)ccc2ccccc12 | 58* | 74% | 29* | 86%
Cc1oc(-c2cccs2)nc1CN1CC[C@@](O)(c2ccccc2)[C@H]2CCCC[C@@H]21 | -7 | 3% | -1 | 0%
CC(=O)c1ccc(S(=O)(=O)N2CCN(C(=O)CSc3ccc(F)cc3)CC2)cc1 | -6 | -26% | 10 | ?
S=C(NCCc1ccccc1)NC1CCCCCC1 | 73* | 85% | 51* | 78%
COc1cccc(CNS(=O)(=O)c2ccc3c(c2)oc(=O)n3C)c1 | -16 | -11% | 8 | 5%
COc1ccccc1N1CCN(C(c2cccs2)C(C)NC(=O)c2ccncc2)CC1 (configuration not stated) | 4 | ? | -2 | ?
Cc1noc(NS(=O)(=O)c2ccc(N/C=C\C(=O)c3ccc(Br)cc3)cc2)c1C | 58* | 52% | 19* | 20%
c1ccc(C2=Nn3c(nnc3-c3n[nH]c4c3CCC4)SC2)cc1 | -7 | ? | 5 | ·
SMILES | Shiga toxin inh | Pf growth 96h | CHX counter | Pf growth 48h
COc1cc(Cl)c(S(=O)(=O)NCCN2CCOCC2)cc1Cl | 4 | · | 7 | 13%
O=C(NC(=S)Nc1cccc2cccnc12)c1cccs1 | 32 | 19% | -2 | 5%
CCCc1nnc(NC(=O)CCC(=O)N2CCN(S(=O)(=O)c3ccc(C)cc3)CC2)s1 | 53* | -5% | 21 | -24%
OC(CNCCc1ccccc1)c1ccccc1 (configuration not stated) | -20 | 5.9µM* | -2 | 5.9µM*
CC1C(=O)C(C)(C)C(=O)OC1c1ccc([N+](=O)[O-])cc1 (configuration not stated) | 17 | 13% | 5 | -3%
O=C(Nc1cccc2ccccc12)c1ccccc1 | 96* | 94% | 42* | 96%
CCC(C)C(=O)N[C@@H](c1ccccc1)[C@@H](O)C(=O)O[C@H]1C[C@@]2(O)[C@@H](OC(=O)c3ccccc3)C3[C@](C)(C(=O)[C@H](OC(C)=O)C(=C1C)C2(C)C)[C@@H](O)C[C@H]1OC[C@@]31OC(C)=O (some centres not stated) | -1 | 0.23µM* | -2 | 0.47µM*
O=c1c2cn(Cc3ccccc3)c3ccccc3c-2nn1Cc1ccc(F)cc1Cl | -12 | 3% | -2 | -13%
COc1ccc2c(c1OC)C(=O)OC2C1c2cc3c(cc2CCN1C)OCO3 (configuration not stated) | -5 | 12µM* | 1 | 13%
COc1ccc(/C(C)=N/NC(=O)CNC(=O)/C=C\c2ccccc2)c(OC)c1 | 17 | 32% | 5 | 9%
Cn1cc(C=C2C(=O)NC(=O)NC2=O)c2ccccc21 | -4 | 1% | -3 | 12%
O=C(CN1CCN(Cc2ccccc2)CC1)Nc1ccc(Br)cc1 | 2 | 18% | -3 | 6%
COc1ccc(C2=CC(c3ccc(OC)c(OC)c3)c3c(c4ccccc4oc3=O)O2)cc1OC (configuration not stated) | 41 | 8.3µM* | 1 | 2.6µM*
C/C(CC(=O)Nc1ccccc1Cl)=N\NC(=O)C(=O)NCCO | 18 | 20% | -1 | 2%
CCOC(=O)C1CCCN(C(=O)c2cnn3c(C(F)F)cc(-c4ccc(C)cc4)nc23)C1 (configuration not stated) | -13 | · | 0 | 4.7µM*
O=C(O)c1ccccc1Cc1ccccc1 | -5 | · | -2 | ·
CCOC(=O)N1CCC(NC(=O)Cn2ncc3c4ccccc4n(C)c3c2=O)CC1 | 34* | 1% | 22* | 71%
COc1ccccc1NC(=O)c1cc(-c2ccc(C)o2)nc2ccccc12 | 30 | -15% | 10 | 0%
CC(C)C(=O)O/N=C(\N)c1ccc(Oc2ccc(Cl)cc2)c([N+](=O)[O-])c1 | 36* | 5% | 23* | 8%
O=C1c2ccccc2CCC12N=NCC2c1ccc(Cl)cc1 (configuration not stated) | -1 | ? | -2 | 10µM*

Screening results from PubChem BioAssay.
